Bioassay records as filed in PubChem.
An excerpt weighted towards active compounds, which were near 0.52% of everything screened.
uPA surface inh: inhibitors of cell surface uPA generation | cell surface uPA generation assay, qHTS | 330,000 compounds, 0.31% hits | Potency, µM (highest dose often 38.3 µM), for the others: at the highest dose activity change, negative = inhibition, usual class: inhibitors; active means well fitted inhibition curve with a large enough effect; inconclusive means small, poorly fitted or top-dose-only effect; inactive means no such curve, though single readings can be large or run the other way; tested in mouse RAW 264.7 cells; further: potency means the concentration at half of the fitted maximal effect; on the % scale 0 is the no-effect control and ±100 the full control effect; nearly all actives have a fitted effect of over 55% in size
BCR signal inh: inhibitors of chronic active B-cell receptor signaling | ABC-DLBCL IkBa-CBG/CBR reporter, luminescence ratio, 4 h | Potency, µM (doses to about 46.1 µM), for inactives: top-dose activity change, negative = inhibition, actives largely listed as inhibitors | 340,000 compounds, 0.05% hits; active means well fitted inhibition curve with a large enough effect in the signal ratio, with a control signal flat, not every such curve was filed as active; inconclusive means small, poorly fitted or top-dose-only effect, or effect the other way, or a change in a side signal; the % refers to the signal ratio;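 further: potency means the concentration at half of the fitted maximal effect; plate controls were basal doxycycline-induced cells for no effect and cells given 10 µM MG132 for full effect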
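TMD8 human ABC-DLBCL cells with doxycycline-inducible IκBα–green luciferase fusion and unfused red luciferase, in 0.5% FBS medium; compounds up to 46 uM, 4 h at 37C. Green/red luminescence ratio, filter-overlap corrected, fitted to concentration-response curves.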
GCN5L2 inh-1: inhibitors of human GCN5L2 histone acetyltransferase; Potency, µM (titrated, usually from 58.9 µM), for inactives: top-dose activity change, negative = inhibition, hits mostly inhibitors; 390,000 compounds, 0.21% hits; AID 504327; GCN5L2 HAT assay, ThioGlo1 CoA-SH fluorescence; further: potency means the concentration at half of the fitted maximal effect; on the % scale 0 is the no-effect control and ±100 the full control effect
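Free CoA generated was detected with ThioGlo1 (50uM) fluorescence at Ex340nm/Em540nm, read immediately and after 20 min at room temperature. Enzyme, 20 nM in HEPES pH 7.5 buffer, saw compounds 15 min before adding 75uM H3(1-25) peptide and 70uM acetyl-CoA.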
USP2a block: blocks human ubiquitin-specific protease USP2a. O75604. USP2 core, Ub-CHOP2 coupled fluorogenic reporter, 485/531. Potency, µM (series often up to 38.3 µM), for inactives: at the highest dose activity change, negative = inhibition, usual class: inhibitors. 330,000 compounds, 0.01% hits;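 further: potency means the concentration at half of the fitted maximal effect; plate controls were DMSO wells for no effect and full inhibition by NEM control for full effect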
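Deubiquitinase activity read as fluorescence (485/531 nm) after Ub-CHOP2 cleavage activates the enterokinase reporter on its substrate; USP2 core 10nM, Ub-CHOP2 and substrate 25nM each, 30min compound preincubation then 60min RT; data normalized to NEM, curves fitted.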
RGS4 inhibitor: human RGS4 inhibition. P49798. Potency, µM (titrated, usually from 114 µM), inactives show at the highest dose activity change, negative = inhibition, hits mostly inhibitors. 390,000 compounds, 0.039% hits. Transcreener GDP fluorescence polarization, RGS4-accelerated GTP hydrolysis; further: potency means the concentration at half of the fitted maximal effect; on the % scale 0 is the no-effect control and ±100 the full control effect; nearly all actives have a fitted effect of over 75% in size
Target sequence (P49798 whole entry, looked up): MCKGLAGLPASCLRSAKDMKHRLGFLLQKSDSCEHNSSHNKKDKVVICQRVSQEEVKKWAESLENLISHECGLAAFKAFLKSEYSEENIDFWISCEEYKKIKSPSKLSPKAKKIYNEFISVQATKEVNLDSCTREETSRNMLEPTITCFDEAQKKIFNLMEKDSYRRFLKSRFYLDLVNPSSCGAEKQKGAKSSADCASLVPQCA
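MLSMR compounds (23 nl, pin-transferred) preincubated 10 min at room temperature with a 500nM (2x) first reagent, then RGS4 at 900nM (2x) plus Transcreener GDP mix added; fluorescence polarization (620/688 nm) read before and after 90 min at 30 °C.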
Eya2 inh: blocks the phosphatase activity of human Eya2 | O00167 | recombinant Eya2, OMFP fluorescence dephosphorylation (OMFP is methylfluorescein phosphate) | Potency, µM (titrated, usually from 76.9 µM), for inactives: top-dose activity, negative = inhibition, actives largely listed as inhibitors | 330,000 compounds, 0.006% hits | AID 488837; further: potency means the concentration at half of the fitted maximal effect; on the % scale 0 is the no-effect control and ±100 the full control effect
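Eya2 protein (added as 0.2 uM solution) was preincubated with compound for 10 min at ambient temperature in 50 mM HEPES pH 7.5, 50 mM NaCl, 5 uM MgCl2, 0.05% BSA, 1 mM DTT. OMFP (added at 50 uM) then reacted 10 min; fluorescence read at 485/525 nm.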
GCN5L2 inh-2: human KAT2A HAT inhibition, hit confirmation. shares compounds with GCN5L2 inh-1. GCN5L2 HAT, ThioGlo1 CoA fluorescence, 20 min. Potency, µM, most hits filed as inhibitors. 140 compounds, 70% hits
An asterisk follows results filed as active; ? = inconclusive; nt = no result given. Unless noted, the call rests on the fitted dose curve; in most records, active means well fitted curve in the direction sought with a large enough effect; inconclusive means small, poorly fitted or top-dose-only effect, or another doubt; inactive means no such curve, though single readings can be large; an effect the other way counts as inactive or inconclusive.

SMILES | uPA surface inh | BCR signal inh | GCN5L2 inh-1 | USP2a block | RGS4 inhibitor | Eya2 inh | GCN5L2 inh-2
O=C(CSc1nccn1Cc1ccc(F)cc1)Nc1nc2ccccc2s1 | nt | nt | -16% | nt | -15% | nt | nt
O=C1C=CC(=O)C(C2=C3C(=O)N(CCc4ccccc4)CC(=O)N3CCC2)=C1 | 4% | ? | 14µM* | 6% | ? | -1% | 18*
CCOc1ccc(-c2c(C)nn3c(-c4ccccc4)c(C(=O)NCCOC)cnc23)cc1OCC | nt | nt | 3% | nt | -29% | nt | nt
CC1=C(C(=O)NCc2ccc(C)cc2)C2(CCCCC2)OC1=O | nt | 0% | -1% | nt | 9% | nt | nt
Nc1ccc(-c2nc3cc(N)ccc3n2CCO)cc1 | 3% | -1% | ? | -12% | 27% | 4% | 18*
CCC1CCCCN1C(=O)Cn1c(=O)n(-c2ccc(Cl)c(Cl)c2)c(=O)c2c(C)c(C(=O)N(C)C)sc21 (centres undefined) | nt | -8% | -4% | nt | 2% | nt | nt
O=C(CSc1nc2ccccc2s1)Nc1cc(C(=O)O)cc(C(=O)O)c1 | 12% | 1% | 20µM* | 4% | ? | 8% | ?
CCCOC(=O)c1cc(-c2ccc(/C=C3/C(=O)N(C)C(=O)C(C#N)=C3C)o2)ccc1Cl | 4% | nt | nt | nt | ? | nt | nt
O=C(O)c1cc(-c2ccc(-c3c(-c4ccc5c(c4)OCO5)noc3-c3ccsc3)cc2)nc2ccccc12 | -3% | 24% | 20µM* | 3% | -26% | 2% | 16*
COC(=O)[C@@]1(Cc2ccccc2)[C@@H]2C(=CC(=O)[C@H]2CC(=O)C(=O)N(C)C)CN1C(=O)c1ccccc1 | 2.8µM* | ? | 0% | 0% | -48% | -3% | nt
CC1=NOC(=O)/C1=C\c1ccc(-c2ccc(Cl)c(C(=O)O)c2)o1 | 2% | 1% | 32µM* | -2% | ? | 12% | 13*
CCCSc1cc(NCCOC(=O)CCC)c([N+](=O)[O-])c2nonc12 | -6% | -26% | 0% | 3% | ? | 8% | nt
O=C(Nc1ccc(Br)cc1F)C1CCN(c2nc3ccccc3[nH]2)CC1 | nt | nt | -5% | nt | 1% | nt | nt
O=[N+]([O-])C(=C1Nc2ccccc2N1)C(Cl)=C(Cl)Cl | ? | ? | 35µM* | -1% | ? | -1% | 23*
O=C(O)c1cccc(CN2C(=O)SC(Nc3ccccc3)C2=O)c1 (centres undefined) | 0% | 6% | -9% | -1% | -11% | 6% | nt
COc1ccc(C2CC(=O)N3CN(c4ccccc4F)CSC3=C2C#N)cc1OC (centres undefined) | 7% | ? | 22µM* | 4.5µM* | ? | -1% | nt
